Results: PubChem BioAssay (NCI)
About 79,000 compounds went through this panel and 15% of them were active in at least one assay; those are over-represented in the sample as a whole. Active and inactive are the calls of the source. No stated cut-off is given here; in the data, active means growth inhibition above about 70%; inactive means the rest.

How the values were obtained:
[1] = NCI Yeast Anticancer Drug Screen. Data for the rad52 strain (AID 147);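 further: 0% = growth of vehicle-treated control cultures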; conditions: S. cerevisiae rad52 mutant growth inhibition, hits give high values
Method in brief: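 Inhibition of yeast growth, referenced to vehicle controls, was the measured output for a strain with defective DNA damage repair.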

[2] = NCI Yeast Anticancer Drug Screen. Data for the wt1 strain (AID 149);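 further: 0% = growth of vehicle-treated wt1 cultures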; conditions: S. cerevisiae wt1 strain (SPY 50644) growth inhibition, hits give high values
Method in brief: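 wt1 yeast, compound-treated; % growth inhibition vs vehicle control.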

[3] = NCI Yeast Anticancer Drug Screen. Data for the rad50EPP+ strain (AID 151);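 further: 0% = growth of vehicle-treated control cultures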; conditions: S. cerevisiae rad50 mutant strain, hits give high values
Method in brief: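 Genetically defined yeast (rad50EPP+, DNA damage repair alteration) is grown with compound, and inhibition of growth is expressed relative to vehicle-treated controls.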

[4] = NCI Yeast Anticancer Drug Screen. Data for the rad50 strain (AID 155);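 further: 0% = growth of vehicle-only cultures of the same strain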; conditions: S. cerevisiae rad50 strain growth inhibition, hits give high values
Method in brief: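 Genetically altered yeast (DNA repair pathway); compound treatment; growth inhibition vs vehicle ctrl.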

[5] = NCI Yeast Anticancer Drug Screen. Data for the mec2-1 strain (AID 157); conditions: S. cerevisiae mec2-1 strain, hits give high values
Method in brief: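 Each compound was tested on mec2-1 yeast, a strain altered in DNA damage repair or cell cycle control. Growth inhibition is reported relative to vehicle.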

[6] = NCI Yeast Anticancer Drug Screen. Data for the rad14 strain (AID 159);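 further: 0% = growth of vehicle-treated control cultures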; conditions: S. cerevisiae rad14 strain growth inhibition, hits give high values
Method in brief: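 Test compounds were applied to a repair-deficient yeast strain. Its growth was then compared with that of cultures given vehicle alone, and inhibition was expressed relative to those controls.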

[7] = NCI Yeast Anticancer Drug Screen. Data for the sgs1 mgt1 strain (AID 161);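 further: 0% = growth of cultures given vehicle only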; conditions: S. cerevisiae sgs1 mgt1 strain, hits give high values
Method in brief: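 Inhibition of yeast growth, normalised to vehicle-treated controls, is reported for a strain bearing genetic alterations in DNA damage repair.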

[8] = NCI Yeast Anticancer Drug Screen. Data for the CLN2oe strain (AID 163);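 further: 0% = growth of vehicle-only control cultures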; conditions: S. cerevisiae CLN2oe strain, hits give high values
Method in brief: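 First, the altered yeast strain was treated with each compound; second, its growth was measured; finally, inhibition was derived by comparison with vehicle controls.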

[9] = NCI Yeast Anticancer Drug Screen. Data for the cln2 rad14 strain (AID 165);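 further: 0% = growth equal to vehicle treated cultures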; conditions: S. cerevisiae cln2 rad14 strain, hits give high values
Method in brief: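 Test compounds were added to cln2 rad14 yeast cultures; inhibition of growth was then determined by comparison with vehicle treatment.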

[10] = NCI Yeast Anticancer Drug Screen. Data for the bub3 strain (AID 167); conditions: S. cerevisiae bub3 mutant strain, hits give high values
Method in brief: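 Yeast carrying a defined mutation is treated with each compound, and growth is compared with that of vehicle-exposed cells to give inhibition.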

[11] = NCI Yeast Anticancer Drug Screen. Data for the wt2 strain (AID 169);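 further: 0% = growth of vehicle-treated yeast cultures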; conditions: S. cerevisiae wt2 strain growth inhibition, hits give high values
Method in brief: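 The panel's yeast strains carry defined changes in DNA repair or cell cycle genes. Each strain is grown with compound, and growth loss is scored relative to vehicle.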

[12] = NCI Yeast Anticancer Drug Screen. Data for the mlh1 strain (AID 171);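 further: 0% = growth of vehicle-treated control cultures of the same strain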; conditions: S. cerevisiae mlh1 strain growth inhibition, hits give high values
Method in brief: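 Inhibition values reflect reduced yeast growth in the presence of compound, referenced to vehicle controls, using a strain chosen for its alteration in DNA repair or cell cycle control.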

[13] = NCI Yeast Anticancer Drug Screen. Data for the sgs1 strain (AID 173);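 further: 0% = growth of vehicle-only control cultures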; conditions: S. cerevisiae sgs1 mutant, hits give high values
Method in brief: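 Vehicle-treated cultures served as reference for growth inhibition of a yeast strain altered in DNA damage repair or cell cycle control after compound exposure.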

[14] = NCI Yeast Anticancer Drug Screen. Data for the mlh1 rad18 strain (AID 175); conditions: S. cerevisiae mlh1 rad18 strain growth inhibition, hits give high values
Method in brief: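 Inhibition values reflect reduced growth of mutant yeast versus vehicle-treated controls following compound exposure; the mutations affect DNA damage repair.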

[15] = NCI Yeast Anticancer Drug Screen. Data for the rad18 strain (AID 177); conditions: S. cerevisiae rad18 mutant growth inhibition, hits give high values
Method in brief: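 Steps: expose repair-mutant yeast to compound; measure growth; express as inhibition relative to vehicle control.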

[16] = at 5.0 µM (retest, dose inferred, filed as 0.5)
[17] = at 50.0 µM (retest, dose inferred, filed as 5.0)

Measured: growth inhibition

CCCCNC1CCC2(SCCS2)c2[nH]c3ccccc3c21 (stereo not drawn)
inactive: [1]; at 1.2 µM 2% | [1]; at 3.7 µM 5% | [1]; at 11.0 µM 3% | [1]; at 33.0 µM 4% | [1]; at 100.0 µM 5% | [2]; at 1.2 µM 1% | [2]; at 3.7 µM 1% | [2]; at 11.0 µM 0% | [2]; at 33.0 µM 1% | [2]; at 100.0 µM 6% | [3]; at 1.2 µM -2% | [3]; at 3.7 µM -1% | [3]; at 11.0 µM -2% | [3]; at 33.0 µM -4% | [3]; at 100.0 µM 7% | [4]; at 1.2 µM 2% | [4]; at 3.7 µM 3% | [4]; [16] 9% | [4]; at 11.0 µM -7% | [4]; at 33.0 µM 3% | [4]; [17] 49% | [4]; at 100.0 µM 6% | [5]; at 1.2 µM 10% | [5]; at 3.7 µM -1% | [5]; [16] 4% | [5]; at 11.0 µM -2% | [5]; at 33.0 µM -4% | [5]; [17] -14% | [5]; at 100.0 µM 7% | [6]; at 1.2 µM 6% | [6]; at 3.7 µM 0% | [6]; at 11.0 µM 4% | [6]; at 33.0 µM 1% | [6]; at 100.0 µM 9% | [7]; [16] -5% | [7]; [17] 21% | [8]; at 1.2 µM 10% | [8]; at 3.7 µM -4% | [8]; at 11.0 µM 0% | [8]; at 33.0 µM -1% | [8]; at 100.0 µM 6% | [9]; [16] -7% | [9]; [17] 31% | [10]; at 1.2 µM -6% | [10]; at 3.7 µM 1% | [10]; [16] -16% | [10]; at 11.0 µM 6% | [10]; at 33.0 µM -1% | [10]; [17] 17% | [10]; at 100.0 µM 3% | [11]; at 1.2 µM 1% | [11]; at 3.7 µM 2% | [11]; at 11.0 µM 3% | [11]; at 33.0 µM 3% | [11]; at 100.0 µM 8% | [12]; at 1.2 µM 5% | [12]; at 3.7 µM -2% | [12]; at 11.0 µM 4% | [12]; at 33.0 µM -1% | [12]; at 100.0 µM 6% | [13]; at 1.2 µM 0% | [13]; at 3.7 µM -2% | [13]; at 11.0 µM -1% | [13]; at 33.0 µM -3% | [13]; at 100.0 µM 3% | [14]; [16] 1% | [14]; [17] 21% | [15]; at 1.2 µM 2% | [15]; at 3.7 µM -4% | [15]; at 11.0 µM -4% | [15]; at 33.0 µM -18% | [15]; at 100.0 µM 4%
active: [4]; at 50.0 µM 87.3% | [5]; at 50.0 µM 91.2% | [7]; at 50.0 µM 85.2% | [9]; at 50.0 µM 89.5% | [10]; at 50.0 µM 88.2% | [14]; at 50.0 µM 84.7%
